Assay outcomes as filed in PubChem BioAssay.
ATXN2 expr inh = ATXN2 expression inhibition. actives 0.72% (n = 360,000). HEK-293 ATXN2-luciferase reporter, luminescence, 24 h. Potency, µM (highest dose often 57 µM), usual class: inhibitors; further: nearly all actives have a fitted effect of over 55% in size
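qHTS (up to 57 uM final) was run with 24 h compound exposure of reporter cells at 37 °C. Each well was multiplexed: SteadyGlo luminescence measured ATXN2-luciferase expression after a fluorogenic Gly-Phe-AFC viability readout (25 uM final).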
TGFb inhibitor = blocks TGF-b signaling; HepG2 CAGA-GFP TGF-b/SMAD3 reporter, GFP fluorescence, 18 h; TGF-beta stimulated, 500 pg/mL final; Potency, µM (series often up to 46.1 µM), hits mostly inhibitors; actives 1.2% (n = 410,000); AID 588855; further: nearly all actives have a fitted effect of over 65% in size
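Read-out: total well GFP (ex488/em500-530) summed from mean per-cell fluorescence. Cells: HEPG2 CAGA-GFP, 1% FBS DMEM, 18 h at 37 degrees C with 500 pg/mL final TGF-beta. Unstimulated wells served as the full-inhibition control; stimulated DMSO wells = 0%.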
HepG2 viability = counter-screen for TGF-b inhibitors: cytotoxicity in HepG2 cells; HepG2 CAGA-GFP viability, ATP luminescence, 18 h; Potency, µM (series often up to 46.1 µM), usual class: cytotoxic; actives 0.76% (n = 410,000)
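CellTiter-Glo luminescence gave cytotoxicity after 18 hours at 37 degrees C. The cells were HepG2 CAGA-GFP in 1% FBS DMEM, stimulated with 500 pg/mL TGF-beta after compound addition. %Activity was normalised to no-cell wells (complete cell-killing) and DMSO (no toxicity), and curves were fitted and classified.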
ATXN viability = reduces viability in counter-screen for ATXN expression inhibitors. S2 cells (HEK-293 line with an ATXN2-luciferase reporter) viability, CellTiter-Fluor protease fluorescence, 24 h. Potency, µM (top dose mostly 56.7 µM), usual class: cytotoxic. actives 0.49% (n = 400,000); further: nearly all actives have a fitted effect of over 40% in size
IL-1B inflam inh = blocks inflammasome-driven IL-1 beta release; THP-1 LPS/ATP IL-1B secretion, AlphaLISA, 16 h; hits give low values; activity change, % at 57.5 µM; actives 4.7% (n = 360,000); AID 743279; in the data active means activity change below about -50%; inconclusive means mostly about -30% to -49%
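Secreted IL-1B measured by AlphaLISA bead assay after 16 h compound exposure of THP-1 cells; compounds (final up to 57.5 uM) added 1 h before LPS (250 ng/mL) and ATP (1.25 mM) stimulation; lower signal means less secretion.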
Numbers stand for hits. In the library only some 5.7% were active in any assay of this set; here they are far more common. Unless noted, the call rests on the fitted dose curve; in most records, active means well fitted curve in the direction sought with a large enough effect; inconclusive means small, poorly fitted or top-dose-only effect, or another doubt; inactive means no such curve, though single readings can be large; an effect the other way counts as inactive or inconclusive.

Results for Cc1cc(C(=O)NCc2nnc3n2CCN(Cc2ccc(F)cc2F)CC3)c(C)o1 ?
ATXN viability: inactive

How did C[C@H]1O[C@H](O[C@H]2[C@H](O)[C@@H](O)[C@@H](O[C@H]3[C@H](O)[C@@H](O)C(O)O[C@H]3CO)O[C@H]2CO)[C@H](O)[C@@H](O)[C@H]1N[C@H]1C=C(CO)[C@@H](O)[C@H](O)[C@@H]1O (some centres undefined) do in these assays?
ATXN2 expr inh: inactive

How did COc1ccc(C2C(=O)N(C3CCCCCC3)CC(=O)N2Cc2ccc(C)cc2)cc1 (centres undefined) do in these assays?
TGFb inhibitor: inactive; HepG2 viability: inactive

Results for CC(CCc1ccccc1)NCc1ccc(Cl)cc1Cl (centres undefined) ?
ATXN2 expr inh: inactive; TGFb inhibitor: inconclusive; HepG2 viability: inactive; ATXN viability: inactive; IL-1B inflam inh: -70.4

What do the screens show for `Cc1ccc(C(=O)NC(C(=O)Nc2ccccc2)c2ccccc2)cc1` (centres undefined)?
ATXN2 expr inh: inactive; TGFb inhibitor: inconclusive; HepG2 viability: inactive; ATXN viability: inactive; IL-1B inflam inh: inactive

What do the screens show for `O=C(CCCN1CCC(O)(c2cccc(C(F)(F)F)c2)CC1)c1ccc(F)cc1`?
ATXN2 expr inh: inactive; TGFb inhibitor: inactive; HepG2 viability: inactive; ATXN viability: inactive; IL-1B inflam inh: -54

What do the screens show for `CCOC(=O)c1cc(C)n(CC2CCC(C(=O)Nc3ccc(C)cc3)CC2)c1C` (centres undefined)?
TGFb inhibitor: inconclusive; HepG2 viability: inactive

How did COc1ccc([C@H]2CC(=O)C=C(c3ccc(C)cc3)C2)cc1OC do in these assays?
ATXN2 expr inh: inactive; TGFb inhibitor: inactive; HepG2 viability: inactive; ATXN viability: inactive; IL-1B inflam inh: inactive

Results for O=C(NCc1ccc(N2CCCC2=O)cc1)Nc1cccc(Cl)c1 ?
ATXN2 expr inh: inactive; TGFb inhibitor: inactive; HepG2 viability: inactive; ATXN viability: inactive; IL-1B inflam inh: -61

How did CC(CCc1ccccc1)NC(=O)CN(C)Cc1ccc(F)cc1 (centres undefined) do in these assays?
ATXN2 expr inh: inactive; TGFb inhibitor: inactive; HepG2 viability: inactive; ATXN viability: inactive; IL-1B inflam inh: inactive

What do the screens show for `O=C(Nc1cc(F)ccc1F)C1COc2ccccc2C1` (centres undefined)?
ATXN2 expr inh: inactive; TGFb inhibitor: inactive; HepG2 viability: inactive; ATXN viability: inactive

Results for CCn1c(=N)n(CC(=O)c2ccc(Cl)c(Cl)c2)c2ccccc21 ?
ATXN2 expr inh: inactive; TGFb inhibitor: inconclusive; HepG2 viability: inactive; ATXN viability: inactive; IL-1B inflam inh: -73

What do the screens show for `Cc1cc(C)n2nc(C(=O)NCC3Cc4cccc(-c5ccc(S(C)(=O)=O)cc5)c4O3)cc2n1` (centres undefined)?
ATXN viability: inactive

Results for CNC(=O)C1CCC(Cn2c(=O)c3sccc3n(CC(=O)Nc3cc(C)cc(C)c3)c2=O)CC1 (centres undefined) ?
ATXN2 expr inh: inactive; TGFb inhibitor: inactive; HepG2 viability: inactive; ATXN viability: inactive

How did c1ccc(CNc2nc(-c3cccs3)nc3ccccc23)nc1 do in these assays?
ATXN2 expr inh: inactive; TGFb inhibitor: inactive; HepG2 viability: inactive; ATXN viability: inactive; IL-1B inflam inh: -77

What do the screens show for `Nc1ncn([C@@H]2O[C@H](CO)[C@@H](O)[C@@H]2O)c(=O)n1`?
ATXN2 expr inh: 5.44µM

Results for COc1ccc(OC)c(-c2csc(NC(=O)COC(=O)C3CCC3)n2)c1 ?
ATXN2 expr inh: inactive; TGFb inhibitor: inactive; HepG2 viability: inactive; ATXN viability: inactive; IL-1B inflam inh: inactive

Results for Cc1cc(C)c2c(c1)c1nnc(SCCN3CCCCC3)nc1n2C ?
ATXN2 expr inh: inconclusive; TGFb inhibitor: inactive; HepG2 viability: inactive; ATXN viability: inconclusive; IL-1B inflam inh: -72

How did Cc1nc2ccccn2c1C(=O)/C=C/c1ccc(F)cc1 do in these assays?
ATXN2 expr inh: inactive; TGFb inhibitor: inconclusive; HepG2 viability: inactive; ATXN viability: inactive; IL-1B inflam inh: -108

Results for Cc1nn(C(=O)c2cccc(F)c2)c(C)c1S(=O)(=O)N1CCCCCC1 ?
ATXN2 expr inh: inactive; TGFb inhibitor: inactive; HepG2 viability: inactive; ATXN viability: inactive

What do the screens show for `CCN(C(=O)CSc1nc2ccccc2nc1Cc1ccc(F)cc1)c1cccc(C)c1`?
ATXN2 expr inh: inactive; TGFb inhibitor: inactive; HepG2 viability: inactive; ATXN viability: inconclusive

Results for Cc1cccc(N2CCN(C(=O)NC3CCCCC3)CC2)c1C ?
ATXN2 expr inh: inactive; TGFb inhibitor: inconclusive; HepG2 viability: inactive; ATXN viability: inconclusive; IL-1B inflam inh: -56

What do the screens show for `COc1ccc(OC(=O)/C=C/c2ccc([N+](=O)[O-])cc2)cc1`?
ATXN2 expr inh: inactive; TGFb inhibitor: inactive; HepG2 viability: inactive; ATXN viability: inactive; IL-1B inflam inh: inactive

Results for CCc1ccc(C(=O)Nc2ccc3nc(C)ccc3c2)cc1 ?
ATXN2 expr inh: inactive; TGFb inhibitor: inactive; HepG2 viability: inactive; ATXN viability: inactive; IL-1B inflam inh: inconclusive

What do the screens show for `CCCCN(C(=O)CSc1nnc(-c2ccc(OC)cc2)n1C(C)C)c1c(N)n(Cc2ccccc2)c(=O)[nH]c1=O`?
TGFb inhibitor: inconclusive; HepG2 viability: inactive; ATXN viability: inactive; IL-1B inflam inh: inconclusive

How did O=C(c1ccco1)N1N=C(c2ccc(Br)cc2)CC1(O)C(F)(F)F (centres undefined) do in these assays?
ATXN2 expr inh: inactive; TGFb inhibitor: 7.94µM; HepG2 viability: inactive; ATXN viability: inactive; IL-1B inflam inh: -63.5

How did Cc1ccnc2ccc3ccccc3c12 do in these assays?
TGFb inhibitor: inactive; HepG2 viability: inactive

What do the screens show for `COc1ccc(NC(=O)Cn2ccn(Cc3ccccc3)c(=O)c2=O)cc1Cl`?
TGFb inhibitor: inactive; HepG2 viability: inactive

What do the screens show for `COc1ccc(N=CC2CCCCC2=O)c([N+](=O)[O-])c1` (centres undefined)?
ATXN2 expr inh: inactive; TGFb inhibitor: inactive; HepG2 viability: inactive; ATXN viability: inactive; IL-1B inflam inh: -84.8

What do the screens show for `Cn1nc(C(=O)N2CCN(c3ccc(Cl)cc3)CC2)c2c1-c1ccccc1S(=O)(=O)C2`?
ATXN2 expr inh: inconclusive; TGFb inhibitor: inconclusive; HepG2 viability: inactive; ATXN viability: inconclusive; IL-1B inflam inh: -58

How did CCNc1ccc(Br)cc(C(=O)/C=C/c2c(Cl)cccc2Cl)c1=O do in these assays?
ATXN2 expr inh: inconclusive; TGFb inhibitor: inactive; HepG2 viability: inactive; ATXN viability: inconclusive; IL-1B inflam inh: -96.3

Results for CN(C)S(=O)(=O)c1ccc2c(c1)N(CC(=O)N1CCN(c3ccccc3F)CC1)CCS2 ?
ATXN2 expr inh: inactive; TGFb inhibitor: inactive; HepG2 viability: inactive; ATXN viability: inactive

What do the screens show for `NC(Cc1ccc(Cl)cc1)c1csc(NC(=O)NCC2CCCCC2)n1` (centres undefined)?
ATXN2 expr inh: inconclusive; TGFb inhibitor: inconclusive; HepG2 viability: 13µM; ATXN viability: 35µM; IL-1B inflam inh: inactive

Results for CCOC(=O)C1=C(O)/C(=C/c2cn(CC(=O)NCC3CCCO3)c3ccccc23)SC1=Nc1ccc(C)cc1 (centres undefined) ?
ATXN2 expr inh: 10µM; TGFb inhibitor: inactive; HepG2 viability: inactive; ATXN viability: inconclusive; IL-1B inflam inh: inactive
